Experiment [1] has as its target Homeodomain-interacting protein kinase 3 (Homo sapiens) (UniProt Q9H422). The following applies: at 10 µM.
Experiment [2] has as its target T1, Serine/threonine-protein kinase haspin (Homo sapiens) (UniProt Q8TF76).
T1 sequence (whole entry): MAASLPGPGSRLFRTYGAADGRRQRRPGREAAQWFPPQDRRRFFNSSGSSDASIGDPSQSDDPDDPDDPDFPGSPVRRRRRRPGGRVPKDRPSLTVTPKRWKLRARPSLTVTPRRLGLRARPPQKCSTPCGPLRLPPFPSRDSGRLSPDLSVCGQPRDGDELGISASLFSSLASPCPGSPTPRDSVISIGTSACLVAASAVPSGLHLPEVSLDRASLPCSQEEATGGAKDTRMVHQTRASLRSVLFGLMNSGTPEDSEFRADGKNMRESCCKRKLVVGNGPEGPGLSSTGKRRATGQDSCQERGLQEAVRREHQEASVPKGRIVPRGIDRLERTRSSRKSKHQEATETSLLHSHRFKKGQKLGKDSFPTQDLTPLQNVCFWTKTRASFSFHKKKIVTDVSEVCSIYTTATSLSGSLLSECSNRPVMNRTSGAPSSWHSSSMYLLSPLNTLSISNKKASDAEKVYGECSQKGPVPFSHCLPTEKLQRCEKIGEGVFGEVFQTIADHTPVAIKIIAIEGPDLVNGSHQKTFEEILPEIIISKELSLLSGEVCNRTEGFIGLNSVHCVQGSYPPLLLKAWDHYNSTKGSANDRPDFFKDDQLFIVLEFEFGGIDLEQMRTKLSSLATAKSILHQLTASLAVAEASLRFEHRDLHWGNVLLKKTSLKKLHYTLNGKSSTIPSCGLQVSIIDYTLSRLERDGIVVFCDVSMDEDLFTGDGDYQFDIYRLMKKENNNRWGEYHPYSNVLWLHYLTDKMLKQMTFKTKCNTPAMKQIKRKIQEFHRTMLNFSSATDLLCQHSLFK
The following applies: at 1 µM.

For experiment [3], the target named is T1, Serine/threonine-protein kinase haspin (Homo sapiens). The following applies: at 10 µM.
For experiment [4], the target named is Tyrosine-protein kinase HCK (Homo sapiens) (UniProt P08631). The following applies: at 1 µM.
Tyrosine-protein kinase HCK (Homo sapiens), sequence (P08631 2-526 limits assumed): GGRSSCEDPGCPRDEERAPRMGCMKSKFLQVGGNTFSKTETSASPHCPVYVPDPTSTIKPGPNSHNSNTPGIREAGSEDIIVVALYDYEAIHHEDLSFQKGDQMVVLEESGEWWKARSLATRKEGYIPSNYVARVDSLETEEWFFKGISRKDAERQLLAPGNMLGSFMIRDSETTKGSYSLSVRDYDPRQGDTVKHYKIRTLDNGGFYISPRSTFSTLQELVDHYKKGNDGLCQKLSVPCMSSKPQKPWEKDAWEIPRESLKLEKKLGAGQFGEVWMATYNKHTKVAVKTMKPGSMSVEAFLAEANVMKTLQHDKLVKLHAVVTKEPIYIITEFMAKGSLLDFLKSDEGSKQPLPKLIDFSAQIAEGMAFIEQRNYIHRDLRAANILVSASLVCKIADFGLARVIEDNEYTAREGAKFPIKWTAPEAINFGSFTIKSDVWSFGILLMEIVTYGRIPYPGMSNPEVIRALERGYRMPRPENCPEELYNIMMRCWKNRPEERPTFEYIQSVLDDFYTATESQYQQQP
For experiment [5] the target is unchanged. The following applies: at 10 µM.
Experiment [6] shares this target. The following applies: at 1 µM. This is another data set of the same source.
Experiment [7] shares this target. The following applies: at 10 µM. This is another data set of the same source.
Experiment [8] addresses Insulin-like growth factor 1 receptor (Homo sapiens) (UniProt P08069). The following applies: at 1 µM.
Experiment [9] shares this target. The following applies: at 10 µM.
The target of experiment [10] is T2, Protein kinase C zeta type (Homo sapiens) (UniProt Q05513).
T2 sequence (whole entry): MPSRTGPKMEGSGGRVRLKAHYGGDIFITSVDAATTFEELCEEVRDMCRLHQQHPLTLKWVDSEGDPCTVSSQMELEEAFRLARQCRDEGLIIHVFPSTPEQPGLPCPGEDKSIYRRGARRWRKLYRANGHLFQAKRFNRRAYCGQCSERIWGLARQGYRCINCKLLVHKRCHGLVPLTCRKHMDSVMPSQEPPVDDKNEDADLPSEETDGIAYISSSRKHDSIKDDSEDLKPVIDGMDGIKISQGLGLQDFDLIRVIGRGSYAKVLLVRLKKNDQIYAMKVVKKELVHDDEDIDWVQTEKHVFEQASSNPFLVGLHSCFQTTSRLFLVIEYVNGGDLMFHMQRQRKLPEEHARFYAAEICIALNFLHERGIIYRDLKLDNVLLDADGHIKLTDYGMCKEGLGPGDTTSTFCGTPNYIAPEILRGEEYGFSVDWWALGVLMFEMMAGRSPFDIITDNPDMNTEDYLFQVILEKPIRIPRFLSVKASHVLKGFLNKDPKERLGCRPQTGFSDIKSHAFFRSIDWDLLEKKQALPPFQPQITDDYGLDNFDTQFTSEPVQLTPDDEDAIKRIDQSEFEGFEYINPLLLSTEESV
The following applies: at 10 µM.

Experiment [11] concerns the target Protein kinase C eta type (Homo sapiens) (UniProt P24723). The following applies: at 1 µM.
Experiment [12] has the same target. The following applies: at 10 µM.
For experiment [13], the target named is Protein kinase C theta type (Homo sapiens) (UniProt Q04759). The following applies: at 1 µM.
Protein kinase C theta type (Homo sapiens), sequence (Q04759 whole entry, looked up): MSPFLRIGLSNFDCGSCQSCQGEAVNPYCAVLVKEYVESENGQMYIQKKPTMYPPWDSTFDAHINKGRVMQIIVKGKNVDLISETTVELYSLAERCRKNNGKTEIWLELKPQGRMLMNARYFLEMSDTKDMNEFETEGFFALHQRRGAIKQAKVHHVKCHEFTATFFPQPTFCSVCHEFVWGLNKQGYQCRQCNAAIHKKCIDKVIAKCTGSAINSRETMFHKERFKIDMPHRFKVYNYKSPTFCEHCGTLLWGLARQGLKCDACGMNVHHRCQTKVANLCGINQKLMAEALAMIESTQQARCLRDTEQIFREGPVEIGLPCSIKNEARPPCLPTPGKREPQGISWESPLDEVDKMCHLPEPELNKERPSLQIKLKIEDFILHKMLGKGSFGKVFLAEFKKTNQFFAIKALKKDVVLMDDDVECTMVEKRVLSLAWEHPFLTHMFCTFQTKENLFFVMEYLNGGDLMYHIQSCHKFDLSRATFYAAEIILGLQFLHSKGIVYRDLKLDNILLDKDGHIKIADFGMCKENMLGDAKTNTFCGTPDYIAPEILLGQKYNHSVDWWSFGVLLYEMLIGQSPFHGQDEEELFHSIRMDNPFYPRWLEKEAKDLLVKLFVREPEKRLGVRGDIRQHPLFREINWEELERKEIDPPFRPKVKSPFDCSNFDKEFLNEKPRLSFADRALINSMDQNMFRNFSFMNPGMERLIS
For experiment [14] the target is unchanged. The following applies: at 10 µM.
For experiment [15], the target named is T3, Protein kinase C iota type (Homo sapiens) (UniProt P41743).
T3 sequence (whole entry): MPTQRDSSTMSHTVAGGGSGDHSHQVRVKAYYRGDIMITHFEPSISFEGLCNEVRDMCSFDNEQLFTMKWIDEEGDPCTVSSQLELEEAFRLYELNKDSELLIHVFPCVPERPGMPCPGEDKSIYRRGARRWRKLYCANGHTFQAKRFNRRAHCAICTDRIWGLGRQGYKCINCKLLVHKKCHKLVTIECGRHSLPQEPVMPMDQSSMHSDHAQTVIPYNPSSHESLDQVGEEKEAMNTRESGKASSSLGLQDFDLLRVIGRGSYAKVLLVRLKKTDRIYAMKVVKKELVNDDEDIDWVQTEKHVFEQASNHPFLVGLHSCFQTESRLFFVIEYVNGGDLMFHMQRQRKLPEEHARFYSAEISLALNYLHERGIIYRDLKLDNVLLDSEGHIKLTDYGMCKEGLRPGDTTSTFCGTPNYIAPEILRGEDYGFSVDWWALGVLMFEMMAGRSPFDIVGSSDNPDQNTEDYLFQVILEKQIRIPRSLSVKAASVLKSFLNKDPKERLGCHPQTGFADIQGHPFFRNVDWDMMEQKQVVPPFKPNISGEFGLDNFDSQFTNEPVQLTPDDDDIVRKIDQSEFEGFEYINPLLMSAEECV
The following applies: at 1 µM.

Experiment [16] has as its target T3, Protein kinase C iota type (Homo sapiens). The following applies: at 10 µM.
For experiment [17], the target named is T4, Serine/threonine-protein kinase D1 (Homo sapiens) (UniProt Q15139).
T4 sequence (whole entry): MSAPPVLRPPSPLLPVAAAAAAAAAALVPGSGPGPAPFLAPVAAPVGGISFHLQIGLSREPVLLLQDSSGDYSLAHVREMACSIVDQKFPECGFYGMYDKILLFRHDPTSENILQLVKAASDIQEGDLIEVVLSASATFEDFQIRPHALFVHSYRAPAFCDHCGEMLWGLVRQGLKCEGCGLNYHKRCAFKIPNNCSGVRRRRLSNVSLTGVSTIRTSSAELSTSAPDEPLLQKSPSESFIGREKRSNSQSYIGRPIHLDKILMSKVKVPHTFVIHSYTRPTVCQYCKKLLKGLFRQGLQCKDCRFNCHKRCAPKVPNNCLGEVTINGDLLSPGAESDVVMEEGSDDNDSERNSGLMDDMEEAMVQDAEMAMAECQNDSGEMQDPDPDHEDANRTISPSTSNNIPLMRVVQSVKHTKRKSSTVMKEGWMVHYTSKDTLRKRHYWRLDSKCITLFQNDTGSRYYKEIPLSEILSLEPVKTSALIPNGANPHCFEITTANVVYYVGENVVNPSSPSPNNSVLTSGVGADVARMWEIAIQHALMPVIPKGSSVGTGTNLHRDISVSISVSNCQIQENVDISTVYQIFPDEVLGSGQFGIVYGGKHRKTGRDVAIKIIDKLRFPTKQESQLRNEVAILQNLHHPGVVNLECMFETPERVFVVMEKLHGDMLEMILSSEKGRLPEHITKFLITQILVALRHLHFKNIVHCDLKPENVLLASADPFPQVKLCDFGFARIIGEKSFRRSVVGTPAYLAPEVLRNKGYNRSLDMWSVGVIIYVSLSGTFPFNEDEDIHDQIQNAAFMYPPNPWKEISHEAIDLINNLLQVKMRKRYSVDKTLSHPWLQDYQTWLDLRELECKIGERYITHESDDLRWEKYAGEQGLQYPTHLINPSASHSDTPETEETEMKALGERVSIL
The following applies: at 1 µM.

Experiment [18] deals with T4, Serine/threonine-protein kinase D1 (Homo sapiens). The following applies: at 10 µM.
For experiment [19], the target named is T5, Serine/threonine-protein kinase D2 (Homo sapiens) (UniProt Q9BZL6).
T5 sequence (whole entry): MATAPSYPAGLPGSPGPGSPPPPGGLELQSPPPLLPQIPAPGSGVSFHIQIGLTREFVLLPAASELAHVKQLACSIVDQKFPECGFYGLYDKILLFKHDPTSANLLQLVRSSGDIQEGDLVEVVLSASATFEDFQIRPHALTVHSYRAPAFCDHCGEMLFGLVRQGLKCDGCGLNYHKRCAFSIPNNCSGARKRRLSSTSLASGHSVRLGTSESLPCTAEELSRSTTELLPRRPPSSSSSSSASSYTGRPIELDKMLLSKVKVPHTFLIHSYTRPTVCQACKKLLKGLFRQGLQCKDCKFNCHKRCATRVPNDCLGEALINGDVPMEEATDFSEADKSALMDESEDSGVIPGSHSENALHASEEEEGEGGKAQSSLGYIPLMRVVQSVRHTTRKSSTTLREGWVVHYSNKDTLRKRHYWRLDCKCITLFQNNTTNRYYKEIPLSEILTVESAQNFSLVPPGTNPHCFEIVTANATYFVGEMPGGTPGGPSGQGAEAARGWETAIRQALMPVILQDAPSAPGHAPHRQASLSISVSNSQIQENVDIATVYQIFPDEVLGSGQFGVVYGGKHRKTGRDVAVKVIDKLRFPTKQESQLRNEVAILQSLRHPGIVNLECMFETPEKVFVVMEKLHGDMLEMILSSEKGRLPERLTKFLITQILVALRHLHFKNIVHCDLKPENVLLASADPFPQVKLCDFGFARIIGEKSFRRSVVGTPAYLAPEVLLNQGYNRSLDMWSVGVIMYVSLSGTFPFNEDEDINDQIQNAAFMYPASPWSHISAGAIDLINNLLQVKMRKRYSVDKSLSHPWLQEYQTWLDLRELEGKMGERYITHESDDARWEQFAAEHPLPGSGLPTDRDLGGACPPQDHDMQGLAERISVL
The following applies: at 1 µM.

The target of experiment [20] is T5, Serine/threonine-protein kinase D2 (Homo sapiens). The following applies: at 10 µM.

This passage reports residual activity results from ChEMBL document CHEMBL2218924, “A broad activity screen in support of a chemogenomic map for kinase signalling research and drug discovery” (Biochem J, 2013).

Insulin-like growth factor 1 receptor (Homo sapiens), sequence (P08069 31-736 limits assumed): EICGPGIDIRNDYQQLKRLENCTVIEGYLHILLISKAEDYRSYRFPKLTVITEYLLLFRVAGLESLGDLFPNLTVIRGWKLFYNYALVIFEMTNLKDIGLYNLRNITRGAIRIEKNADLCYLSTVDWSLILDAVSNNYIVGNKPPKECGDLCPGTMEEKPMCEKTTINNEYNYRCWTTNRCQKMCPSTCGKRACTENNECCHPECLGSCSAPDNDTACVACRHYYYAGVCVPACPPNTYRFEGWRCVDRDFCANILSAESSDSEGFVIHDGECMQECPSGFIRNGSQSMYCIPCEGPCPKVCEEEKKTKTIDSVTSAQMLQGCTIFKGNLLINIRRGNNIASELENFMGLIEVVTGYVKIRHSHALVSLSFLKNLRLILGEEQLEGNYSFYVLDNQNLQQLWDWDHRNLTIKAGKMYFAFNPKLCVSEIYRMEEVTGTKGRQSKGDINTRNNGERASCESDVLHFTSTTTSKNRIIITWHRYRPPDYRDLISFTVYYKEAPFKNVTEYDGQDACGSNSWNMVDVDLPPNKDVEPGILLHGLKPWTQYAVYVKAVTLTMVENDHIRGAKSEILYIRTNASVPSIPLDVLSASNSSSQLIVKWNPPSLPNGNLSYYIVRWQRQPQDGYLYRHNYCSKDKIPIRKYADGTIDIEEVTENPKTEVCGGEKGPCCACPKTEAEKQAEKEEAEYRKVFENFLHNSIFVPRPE
Insulin-like growth factor 1 receptor (Homo sapiens), sequence (P08069 741-1367 limits assumed): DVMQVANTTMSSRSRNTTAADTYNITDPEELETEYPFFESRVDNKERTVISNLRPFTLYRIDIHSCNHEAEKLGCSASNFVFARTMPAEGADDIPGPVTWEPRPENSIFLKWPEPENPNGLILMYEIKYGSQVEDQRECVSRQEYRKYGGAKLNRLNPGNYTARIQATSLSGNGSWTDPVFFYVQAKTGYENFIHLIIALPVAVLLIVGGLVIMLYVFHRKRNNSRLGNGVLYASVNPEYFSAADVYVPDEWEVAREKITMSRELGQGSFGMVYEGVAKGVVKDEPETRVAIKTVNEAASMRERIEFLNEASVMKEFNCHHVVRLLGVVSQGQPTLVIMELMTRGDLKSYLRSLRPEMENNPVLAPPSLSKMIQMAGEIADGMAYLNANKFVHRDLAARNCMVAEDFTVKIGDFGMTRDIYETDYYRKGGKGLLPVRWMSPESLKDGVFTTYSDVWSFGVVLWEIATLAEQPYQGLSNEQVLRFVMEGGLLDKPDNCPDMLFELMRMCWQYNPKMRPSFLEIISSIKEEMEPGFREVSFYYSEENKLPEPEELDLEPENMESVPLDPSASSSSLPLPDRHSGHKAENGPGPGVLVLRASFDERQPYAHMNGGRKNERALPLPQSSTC
Homeodomain-interacting protein kinase 3 (Homo sapiens), sequence (Q9H422 whole entry, looked up): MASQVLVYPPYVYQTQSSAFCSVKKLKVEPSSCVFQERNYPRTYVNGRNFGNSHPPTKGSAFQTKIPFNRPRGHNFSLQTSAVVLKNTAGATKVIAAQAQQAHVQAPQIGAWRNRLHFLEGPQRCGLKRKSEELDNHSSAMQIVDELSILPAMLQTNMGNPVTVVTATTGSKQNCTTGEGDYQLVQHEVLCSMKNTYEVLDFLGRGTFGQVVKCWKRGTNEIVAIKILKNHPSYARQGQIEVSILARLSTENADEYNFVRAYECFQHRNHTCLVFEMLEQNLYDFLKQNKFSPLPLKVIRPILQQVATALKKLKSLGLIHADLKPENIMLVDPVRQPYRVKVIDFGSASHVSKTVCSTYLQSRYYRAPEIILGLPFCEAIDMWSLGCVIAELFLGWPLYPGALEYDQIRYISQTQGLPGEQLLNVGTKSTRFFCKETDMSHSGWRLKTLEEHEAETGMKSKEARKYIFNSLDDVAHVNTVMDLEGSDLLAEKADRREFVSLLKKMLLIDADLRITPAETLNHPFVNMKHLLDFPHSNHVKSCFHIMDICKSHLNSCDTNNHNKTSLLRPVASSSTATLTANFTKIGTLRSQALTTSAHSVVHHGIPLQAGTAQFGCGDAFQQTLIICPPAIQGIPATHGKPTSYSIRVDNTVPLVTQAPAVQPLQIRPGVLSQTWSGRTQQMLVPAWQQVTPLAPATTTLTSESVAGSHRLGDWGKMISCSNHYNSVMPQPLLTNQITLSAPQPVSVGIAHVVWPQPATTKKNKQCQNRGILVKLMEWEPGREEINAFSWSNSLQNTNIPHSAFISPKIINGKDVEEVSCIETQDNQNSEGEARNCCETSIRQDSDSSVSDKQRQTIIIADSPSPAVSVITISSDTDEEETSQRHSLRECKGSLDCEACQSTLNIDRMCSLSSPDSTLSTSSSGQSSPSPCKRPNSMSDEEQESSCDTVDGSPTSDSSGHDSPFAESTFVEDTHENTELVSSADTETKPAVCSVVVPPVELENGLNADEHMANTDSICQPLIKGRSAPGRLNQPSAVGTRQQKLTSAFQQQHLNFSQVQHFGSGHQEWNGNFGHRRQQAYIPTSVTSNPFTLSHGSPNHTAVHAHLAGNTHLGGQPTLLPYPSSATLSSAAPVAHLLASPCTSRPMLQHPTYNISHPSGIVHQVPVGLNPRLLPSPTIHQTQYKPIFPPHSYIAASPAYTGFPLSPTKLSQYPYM
Protein kinase C eta type (Homo sapiens), sequence (P24723 whole entry): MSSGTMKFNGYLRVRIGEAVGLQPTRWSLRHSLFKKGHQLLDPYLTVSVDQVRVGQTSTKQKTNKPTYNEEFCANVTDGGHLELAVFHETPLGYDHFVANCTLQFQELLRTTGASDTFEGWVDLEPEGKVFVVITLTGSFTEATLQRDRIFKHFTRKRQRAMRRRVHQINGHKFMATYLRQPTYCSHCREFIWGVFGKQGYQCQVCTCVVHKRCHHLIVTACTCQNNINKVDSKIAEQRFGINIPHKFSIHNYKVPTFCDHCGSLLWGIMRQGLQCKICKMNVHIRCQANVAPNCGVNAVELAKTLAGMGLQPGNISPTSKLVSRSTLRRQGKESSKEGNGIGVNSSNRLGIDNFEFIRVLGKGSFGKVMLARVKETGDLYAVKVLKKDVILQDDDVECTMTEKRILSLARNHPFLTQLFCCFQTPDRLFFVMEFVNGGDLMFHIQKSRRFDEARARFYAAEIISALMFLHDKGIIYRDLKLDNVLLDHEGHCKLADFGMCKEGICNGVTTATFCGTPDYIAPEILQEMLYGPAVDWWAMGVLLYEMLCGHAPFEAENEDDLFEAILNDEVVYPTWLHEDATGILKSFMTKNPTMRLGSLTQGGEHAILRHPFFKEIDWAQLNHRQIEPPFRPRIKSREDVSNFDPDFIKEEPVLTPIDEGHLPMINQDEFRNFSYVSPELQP

With `N#C/C(=C(\N)Sc1ccc(N)cc1)c1ccccc1C(F)(F)F`, the residual activity (as a rule, the signal under treatment as a percentage of the control signal) was 86% in experiment [1]; 108% in [2]; 116% in experiment [3]; 67% in [4]; 41% in experiment [5]; 99% in [6]. The residual activity in experiment [7] stood at 108%; in experiment [8], 99%; in experiment [9], 123%; in experiment [10] it was 105%; in experiment [11], 76%; in experiment [12] it was 83%. Further, the residual activity in [13] is 84%; in experiment [14], 77%; in experiment [15] it was 106% (inactive); in [16], 108%; in [17], 82%; in experiment [18] it was 68%. Besides, the residual activity in experiment [19] was 109%; in experiment [20] it was 100%.

For `O=Nc1c(-c2c(O)[nH]c3ccccc23)[nH]c2ccccc12`, the residual activity turned out to be 19% in [1]; 26% in experiment [2]; 19% in [3]; 15% in [4]; 5% in experiment [5]; 8% in experiment [6]. The residual activity in experiment [7] is 1%; in experiment [8], 37%; in experiment [9], 26%; in experiment [10], 98%; in experiment [11], 91%; in experiment [12] it was 83%. Besides, the residual activity in [13] is 81%; in experiment [14], 55%; in experiment [15] it was 96% (inactive); in experiment [16], 105%; in experiment [17] it was 113%; in experiment [18], 65%. Besides, the residual activity in experiment [19] was 109%; in [20] it was 98%.

Consider `O=C1c2ccccc2-[n+]2ccc3c([nH]c4ccccc43)c21`, for which the residual activity in experiment [1] amounted to 87%; in experiment [2], 73%; in experiment [3], 107%; in experiment [4], 80%; in experiment [5], 57%; in experiment [6] it was 89%. Besides, the residual activity in [7] worked out at 83%; in experiment [8], 59%; in [9], 67%; in experiment [10] it was 102%; in experiment [11], 72%; in [12], 80%. Moreover, the residual activity in experiment [13] was 93%; in [14] it was 99%; in [15], 100% (inactive); in [16], 105%; in experiment [17], 83%; in experiment [18], 71%. In addition, the residual activity in [19] was 101%; in experiment [20], 100%.
